Results published in PubChem BioAssay AID434947 (Broad Institute, 2010).
Hit rate of the full screen: of about 2,200 compounds, about 15 (0.7%) were called active. This excerpt belongs to a sample that is enriched for actives. Values without a mark were called inactive.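 How the source made its calls: active means fitted half-maximal concentration for loss of luminescence signal no more than a set limit of log units above the top tested concentration; inconclusive means flat fit with 30 to 70% signal loss, or invalid fit; inactive means half-maximal concentration above that set limit.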

Assay: inhibitors of ADP-Glo detection reagents, dose response, artefact control for GSK3beta inhibitor project, biochemical, luminescence, cell-free, homogeneous (AID 434947)
Conditions: 5 uM ADP

Row | Structure (SMILES) | EC50
1 | NNC(=O)CNC(=O)c1ccc(F)cc1 | > 30 µM
2 | COc1cccc(Nc2nc(-c3ccccc3)nc3ccccc23)c1 | > 30 µM
3 | Cn1c(SCC(=O)NC2CCCCC2)nnc1-c1ccccn1 | > 30 µM
4 | CCn1c(/C=C/N(C(C)=O)c2ccccc2)[n+](CC)c2ccc(Cl)cc21 | > 30 µM
5 | Clc1ccc(-c2nnc(-c3ccccc3)c(N3CCSCC3)n2)cc1 | > 30 µM
6 | COc1ccc(-c2nn(-c3ccccc3)cc2/C=N/O)cc1OC | > 30 µM
7 | CN(c1ncnc(N)c1[N+](=O)[O-])C1CCCCC1 | > 30 µM
8 | CC(C)N1C(=O)N(c2ccc(Cl)cc2)C(C)(O)CC1(C)C (stereo not given) | > 30 µM
9 | CC1(C)CC2CC(C)(CN2S(=O)(=O)c2ccc(C(=O)Nc3ccc(Cl)c(S(=O)(=O)N4CCOCC4)c3)cc2)C1 (stereo not given) | > 30 µM
10 | CN1CCN(c2ccccc2NC(=O)c2ccc(Br)o2)CC1 | > 30 µM
11 | CC(=O)Oc1cc(C)cc2oc(=O)cc(-c3ccccc3)c12 | > 30 µM
12 | COc1ccc(C(=O)OCCc2ccc(O)cc2)cc1 | > 30 µM
13 | CCc1ccc(/C=N/NC(=O)c2nnn(-c3nonc3N)c2CN2CCc3ccccc32)cc1 | > 30 µM
14 | CCSc1nc2sc3c(c2c(=O)n1-c1ccccc1)CCN(C)C3 | > 30 µM
15 | CCOC(=O)CCCSc1nnc(CCCCCN2C(=O)c3cccc4cccc(c34)C2=O)o1 | > 30 µM
16 | CCCN(CCC)CCCNc1ccc2nnc(-c3ccc(F)cc3)n2n1 | > 30 µM
17 | CCn1c(SCC(=O)Nc2ccc(Cl)cc2)nnc1C1CC1 | > 30 µM
18 | O=C1Nc2cc(C(=O)NCCCN3CCCC3)ccc2S/C1=C/c1ccccc1F | > 30 µM
19 | COc1ccc(C(=O)c2ccsc2N)cc1 | > 30 µM
20 | Cc1cc(C(=O)c2ccccc2)c(NC(=O)CN2CCOCC2)s1 | > 30 µM
21 | CN(Cc1c(C(=O)N/N=C/c2ccccc2F)nnn1-c1nonc1N)c1ccccc1 | > 30 µM
22 | O=C1Nc2cc(C(=O)NCCCN3CCOCC3)ccc2S/C1=C/c1ccccc1F | > 30 µM
23 | Cc1ccc2nc3c(cc2c1)c(NC(=O)c1ccccn1)nn3CC(C)C | > 30 µM

Row | Structure (SMILES) | EC50
24 | CN(C)c1ccc(C(=O)NN2C(=O)c3ccccc3C2=O)cc1 | > 30 µM
25 | CC(OC(=O)c1nsc(Cl)c1Cl)C(=O)NCc1ccco1 (stereo not given) | > 30 µM
26 | CCOC(=O)c1nnn(-c2nonc2N)c1CSc1ccc(C)cc1 | > 30 µM
27 | CCCCn1nc(NC(=O)COC)c2cc3cc(OC)ccc3nc21 | > 30 µM
28 | N#Cc1ccc(CSc2nnc(-c3ccncc3)o2)cc1 | > 30 µM
29 | CS(=O)(=O)N(CCc1ccccc1)CC(=O)N1CCN(c2ccccc2F)CC1 | > 30 µM
30 | COc1cccc(/C=N/Nc2cc(Cl)nc(C)n2)c1O | > 30 µM
31 | Cc1ccc(C(=O)O/N=C(\N)c2ccccn2)c(C)c1 | 17.6 µM (active)
32 | Cc1ccc(S(=O)(=O)/N=C2/NC(=O)/C(=C/c3ccccc3)S2)cc1 | > 30 µM
33 | Cc1ccnc(NC(=O)c2ccc([N+](=O)[O-])o2)c1 | > 30 µM
34 | NC(=O)C1CCN(c2nc3c(S(=O)(=O)c4ccccc4)nnn3c3ccccc23)CC1 | > 30 µM
35 | COc1cccc(C(=O)Nc2nnc(C(C)C)s2)c1 | > 30 µM
36 | Cc1cc([N+](=O)[O-])c(C)cc1-c1ccc(/C=N/n2cnnc2)o1 | > 30 µM
37 | CN(CCO)c1cc(N2CCC3(CC2)OCCO3)c2nonc2c1[N+](=O)[O-] | > 30 µM
38 | Cc1ccc(S(=O)(=O)NNC(=O)c2cccc(O)c2)cc1 | > 30 µM
39 | COCCn1c(SCC(=O)Nc2ccc(Cl)c(S(=O)(=O)N(C)C)c2)nc2ccccc21 | > 30 µM
40 | CCC(=O)Nc1ccc(Nc2nc(C)c([N+](=O)[O-])c(Nc3ccc(NC(=O)CC)cc3)n2)cc1 | > 30 µM
41 | O=C(Nc1cc(-c2ccccc2)[nH]n1)c1ccccc1 | > 30 µM
42 | COc1ccccc1/C=C1\C(=O)Nc2ccccc21 | > 30 µM
43 | Cc1csc2c(=O)n(CCO)c(=O)[nH]c12 | > 30 µM
44 | Cc1cc(NC(=O)/C=C/c2cccc(F)c2)n(-c2nc3ccccc3[nH]2)n1 | > 30 µM
45 | CC1(C)CC(=O)C2=C(C1)Nc1ccccc1NC2c1ccc(F)cc1 (stereo not given) | > 30 µM
46 | COc1ccc(-c2nn(-c3ccccc3)cc2N)cc1 | > 30 µM

Row | Structure (SMILES) | EC50
47 | Cc1ccc(C(=O)O/N=C\c2ccc(N3CCCCC3)c([N+](=O)[O-])c2)cc1 | > 30 µM
48 | COc1cccc(C(=O)Nc2ccc(C(=O)NCC(C)C)cc2)c1 | > 30 µM
49 | CSc1nc(N)c2c3c(sc2n1)CN(C)CC3 | > 30 µM
50 | Cc1cnc(C(=O)OCC(=O)N2c3ccccc3CC2C)cn1 (stereo not given) | > 30 µM
51 | CCOC(=O)c1nnn(-c2nonc2N)c1CN(CC)CC | > 30 µM
52 | CN(C)Cc1c(O)ccc2c(=O)c(-c3ccccc3)c(C(F)(F)F)oc12 | > 30 µM
53 | CC1=NN(C(=O)CCc2ccc3c(c2)OCO3)C(O)(C(F)(F)F)C1 (stereo not given) | > 30 µM
54 | CCN(CC)Cc1c(O)ccc2occ(C(=O)c3ccc(OC)cc3)c12 | > 30 µM
55 | CCOC(=O)c1cnc2c(C)cccc2c1Nc1ccc(N2CCOCC2)cc1 | > 30 µM
56 | COc1cccc2c1cc1c(=O)n(CC(=O)NCCCc3ccccc3)nc(C)n12 | > 30 µM
57 | COCCOc1ccc(C(F)(F)F)cc1NC(=O)COC(=O)c1cc[n+]([O-])cc1 | > 30 µM
58 | COc1cc(OC)c(OC)cc1CNCC1COc2ccccc2O1 (stereo not given) | > 30 µM
59 | CCC(C)Nc1nc(N)c([N+](=O)[O-])c(NCc2ccccc2)n1 (stereo not given) | > 30 µM
60 | COc1ccc(-c2nn(-c3ccccc3)cc2CO)cc1OC | > 30 µM
61 | COc1cc(C2OCC3C(c4cc(OC)c(OC)c(OC)c4)OCC23)cc(OC)c1OC (stereo not given) | > 30 µM
62 | Cc1cc(C)c(C)c(S(=O)(=O)Nc2ccccc2C(=O)NCCCn2ccnc2)c1C | > 30 µM
63 | Cc1ccc(S(=O)(=O)CC(=O)c2cc3cccc(C)c3oc2=O)cc1 | > 30 µM
64 | Cc1cc(NC(=O)CSc2nnc(C3CC3)n2Cc2ccccc2)no1 | > 30 µM
65 | CCCOc1ccc(-c2c(C(=O)N/N=C(\C)c3ccco3)nnn2-c2nonc2N)cc1 | > 30 µM
66 | Nc1nc(NCCO)nc(NCC2CCCO2)c1[N+](=O)[O-] (stereo not given) | > 30 µM
67 | NS(=O)(=O)c1ccc(CCNC(=O)CSc2nc3ccsc3c(=O)n2C2CC2)cc1 | > 30 µM
68 | Cc1cccc(OCc2nnc(SCC(=O)Nc3sc(C)c(C)c3C#N)n2C)c1 | > 30 µM
69 | N#Cc1cccc(-c2nnc(SCc3ccccc3C#N)o2)c1 | > 30 µM

Row | Structure (SMILES) | EC50
70 | O=[N+]([O-])c1cc(/C=N/O)ccc1N1CCCC1 | > 30 µM
71 | O=C(COc1ccccc1[N+](=O)[O-])N/N=C/c1ccccn1 | > 30 µM
72 | COc1ccc(-c2nn(-c3ccccc3)cc2/C=N/N2C(=O)CSC2=S)cc1 | > 30 µM
73 | Cc1ccc(SCC(=O)N2CC(C)OC(C)C2)cc1 (stereo not given) | > 30 µM
74 | O=C(CS(=O)(=O)c1ccccc1)Nc1ncc([N+](=O)[O-])s1 | > 30 µM
75 | N#Cc1c(-c2ccccc2)nc(SCC(=O)Nc2ccc(OC(F)(F)Cl)cc2)[nH]c1=O | > 30 µM
76 | Cc1ccc2c(C)c(C(=O)Nc3nnc(C)s3)oc2c1 | > 30 µM
77 | CCCC(=O)Nc1nn(CC(C)C)c2nc3cc(C)ccc3cc12 | > 30 µM
78 | Cc1nc(NCCCn2ccnc2)c2ccccc2n1 | > 30 µM
79 | Nc1nc(NCCc2ccccc2)nc(NCCO)c1[N+](=O)[O-] | > 30 µM
80 | CN(C)CCCNc1ccc(-c2cc(Nc3cccc(Cl)c3)ncn2)cn1 | > 30 µM
81 | CC1CCN(Cc2c(C(=O)N/N=C/c3ccccc3O)nnn2-c2nonc2N)CC1 | > 30 µM
82 | Cc1ccnc(SCCn2c(N3CCOCC3)nc3c2c(=O)[nH]c(=O)n3C)n1 | > 30 µM
83 | CC(C)CCNc1nc(N)c([N+](=O)[O-])c(NCC2CCCO2)n1 (stereo not given) | > 30 µM
84 | c1ccc(OCCCn2nnc(-c3ccncc3)n2)cc1 | > 30 µM
85 | Cc1ccc2c(c1)cc1c(=O)n(CC(=O)NCCN3CCCC3)nc(C)n12 | > 30 µM
86 | CN(C)S(=O)(=O)c1cc(NC(=O)COC(=O)Cc2ccc(Br)cc2)ccc1Cl | > 30 µM
87 | COc1cccc2cc(C(=O)CS(=O)(=O)c3ccc(C)cc3)c(=O)oc12 | > 30 µM
88 | Cc1ccc(Sc2ccc(/C=N/O)cc2[N+](=O)[O-])cc1 | > 30 µM
89 | CC(C)(C)C(=O)COC(=O)c1ccc(O)cc1 | > 30 µM
90 | O=C(CCc1ccccc1)Nc1ccc2c(c1)OCCO2 | > 30 µM
